Sampled rows, rich in hits. Any-hit rate of the full collection: about 1.4%.
MbtI inh: MbtI salicylate synthase inhibitors, primary screen, biochemical, fluorescence intensity. actives 0.89% (n = 100,000). inhibition, % (no concentration beside the values). P9WFX0. purified MbtI enzyme, fluorescence intensity read-out; in the data active means inhibition mostly above about 56%, no sharp cut-off; inactive means mostly below about 77%
Target sequence (P9WFX0 whole entry, looked up): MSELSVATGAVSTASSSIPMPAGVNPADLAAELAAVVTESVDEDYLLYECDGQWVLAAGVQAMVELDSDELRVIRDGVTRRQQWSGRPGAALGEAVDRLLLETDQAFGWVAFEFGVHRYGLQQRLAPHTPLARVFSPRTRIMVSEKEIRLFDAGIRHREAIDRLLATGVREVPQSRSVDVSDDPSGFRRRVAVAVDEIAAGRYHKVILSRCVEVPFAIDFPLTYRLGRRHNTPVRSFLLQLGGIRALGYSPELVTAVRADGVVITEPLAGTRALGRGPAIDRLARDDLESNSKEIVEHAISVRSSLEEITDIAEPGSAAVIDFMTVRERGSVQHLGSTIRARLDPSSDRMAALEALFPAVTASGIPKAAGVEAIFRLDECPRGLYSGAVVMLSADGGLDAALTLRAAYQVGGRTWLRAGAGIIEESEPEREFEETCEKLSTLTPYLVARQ
Mtb MenB inh: M. tuberculosis MenB inhibitors, primary screen, biochemical, absorbance | MenB enzyme assay, absorbance read-out | inhibition, % (no concentration beside the values) | 1,4-dihydroxy-2-naphthoyl-CoA synthase (Mycobacterium tuberculosis (strain ATCC 25618 / … | actives 0.43% (n = 100,000); in the data active means inhibition above about 21%, passing the limit was not always enough
Polio RdRp inh: poliovirus RdRp elongation inhibitors, primary screen, biochemical, fluorescence polarization, total intensity; % elongation, % (compound at 16.7 µg/mL); poliovirus polymerase elongation; active compounds read low; Genome polyprotein (Poliovirus type 1 (strain Mahoney)), P03300; AID 588519, 2011; actives 0.66% (n = 150,000); in the data active means % elongation below about 90%
Large screens that a line does not name were inactive.

C1=C(c2ccccc2)CC(c2ccccc2)=NN=C1c1ccccc1	none
CCN1CC(=O)N(c2ccccc2OC)C1=S	none (no result: MbtI inh)
O=C(Cc1ccccc1)c1cccs1	none (no result: MbtI inh)
O=C(CC(NC1CC1)C(=O)O)c1ccc(Cl)cc1 (configuration not stated)	Mtb MenB inh 34.8 (no result: MbtI inh)
COc1ccc(-n2nnnc2SCC(=O)N2CC(=O)Nc3ccccc32)cc1	none
COc1cccc(OCC2CCCNC2)c1 (configuration not stated)	none
CCOc1ccc(S(=O)(=O)N=C2C=CC(=O)C=C2)cc1	MbtI inh 93
CCOC(=O)c1c(P(=O)(N2CCOCC2)N2CCOCC2)noc1N	Mtb MenB inh 41
O=C(O)CCSc1nc2ccccc2s1	none (no result: Mtb MenB inh, Polio RdRp inh)
Cc1ccc(Nc2nc(C)cs2)cc1	none
CSCC(O)Cn1[nH]c(=O)ccc1=O (configuration not stated)	none
Nc1nc(N)nc(COC(=O)CSCc2ccc(Cl)c(Cl)c2)n1	none
CC1=C(C)CC2C(=O)N(c3ccc(N4CCOCC4)cc3)C(=O)C2C1 (configuration not stated)	none (no result: Mtb MenB inh)
CC(C)Cc1ccc([C@H](C)C(=O)O)cc1	none (no result: MbtI inh)
S=c1nccc(-c2ccc3c(c2)CCO3)[nH]1	none
CC12CC(C)(C)C(C#N)(C(N)=C1C#N)C(=C(C#N)C#N)N2 (configuration not stated)	Polio RdRp inh 83
O=C1NCC(COc2cccc3ccccc23)O1 (configuration not stated)	none (no result: Mtb MenB inh, Polio RdRp inh)
COc1ccc(C2C3=C(CC(C)(C)CC3=O)Nc3nc(SCCN4CCOCC4)[nH]c(=O)c32)cc1OC (configuration not stated)	none
O=C1NC(c2cccs2)Nc2ccccc21 (configuration not stated)	none
O=C1NC(=O)N(Cc2ccccc2Cl)C(=O)/C1=C/N1CCCCC1	none
COC(=O)Nc1scc2c1c(=O)oc1ccccc12	MbtI inh 70.9
OCCCNc1ncnc2sc(-c3ccccc3)cc12	none
CCc1nn(CC(=O)NCCCN(CC)CC)c(=O)c2cc3occc3n12	none (no result: MbtI inh, Mtb MenB inh)
Cc1cc(C(=O)Sc2ccc(Cl)cc2)nn1C(C)(C)C	none
CCOC(=O)c1c(-c2ccc(C)o2)csc1NC(=S)NC(=O)N(C)C	MbtI inh 85
Cc1ccc(C(=O)NC(C(=O)N(C)C)=C(Cl)Cl)cc1	none (no result: Mtb MenB inh)
c1ccc(-c2nc(CSc3nnc4n3CCCCC4)cs2)cc1	none
Cc1c(C(=O)N2CCOCC2)oc2c1-c1nn(CC(=O)NCc3cccc(Cl)c3)cc1CC2	none (no result: MbtI inh, Mtb MenB inh)
CCOC(=O)c1c(-c2cccs2)csc1NC(=O)CN1CCC(C)CC1	none
CCOC(=O)c1ccc(N2CC(O)=C(c3nc4ccccc4s3)C2=N)cc1	none
CC1SC(=S)NN1c1ccccc1 (configuration not stated)	MbtI inh 88.0 (no result: Mtb MenB inh)
COc1cc(Nc2ncc3c(n2)CCN(Cc2cc(F)cc(F)c2)C3)cc(OC)c1	none (no result: MbtI inh, Mtb MenB inh)
CCOc1ccc(C(=O)Nc2cccc(NC(=O)c3ccccc3)c2)cc1Br	none
O=C(/C=C(\O)c1ccccc1)C(=O)NCc1ccccc1	none
CSc1ccccc1NC(=O)C1CCCC1	none
Cc1c(N=C2c3ccccc3-c3ccccc32)c(=O)n(-c2ccccc2)n1C	none (no result: MbtI inh)
Nn1c(COc2cccc(Br)c2)nnc1SCC(=O)NCc1ccccc1	none
COC(=O)c1cccc(N2C(=O)C3C4C=CC(C)(O4)C3C2=O)c1 (configuration not stated)	MbtI inh 99
CNC(=O)NC(=O)C(C)Sc1nc2sccc2c(=O)n1-c1ccccc1 (configuration not stated)	none
CN(C)CCOC(=O)c1ccc2[nH]c3c(c2c1)CSCC3	none
Cc1cc(C)cc(OCC(=O)NC2CCCCC2C)c1 (configuration not stated)	none (no result: Polio RdRp inh)
CN1C(=O)C2C=CC=CC2NC1=S (configuration not stated)	Polio RdRp inh 87
c1ccc(CSC2=NCCS2)cc1	none (no result: Mtb MenB inh, Polio RdRp inh)
CCOC(=O)c1c(-c2cccs2)csc1NC(=O)C1CC=CCC1C(=O)O (configuration not stated)	none
Cc1cc(CSc2cc(C)c(Cl)cc2C)no1	none
CC1(C)CCC2=C(O1)c1ccccc1C(=O)C2=O	Polio RdRp inh 89
COc1ccccc1N1C(=O)C=CC1=O	MbtI inh 98 (no result: Mtb MenB inh)
O=C(Cn1nnc2ccccc2c1=O)NC(=O)Nc1ccccc1F	none
CCO/C=C1/C(=O)N(c2ccc(Cl)cn2)C(=O)c2ccccc21	Polio RdRp inh 85
CC(C)(C)C1CCc2onc(C(=O)Nc3sc4c(c3C(N)=O)CCCC4)c2C1 (configuration not stated)	Polio RdRp inh 79 (no result: MbtI inh, Mtb MenB inh)
CCOC(=O)CN1CSC2=C(C#N)C(c3ccc(OC)cc3)CC(=O)N2C1 (configuration not stated)	none
COC(=O)c1c(-c2cccs2)csc1NC(=O)c1ccc(C(C)C)cc1	Polio RdRp inh 67.0 (no result: MbtI inh, Mtb MenB inh)
CCN(CC)C(=O)CSc1n[nH]c(=S)s1	MbtI inh 91
NC(CO)C12CC3CC(CC(C3)C1)C2 (configuration not stated)	none (no result: Mtb MenB inh)
O=C(CN1CCCCC1)N(c1ccccn1)c1ccccn1	none
Cc1c(-c2nc(-c3ccccc3)no2)nnn1-c1ccc(F)c(Cl)c1	Polio RdRp inh 81 (no result: MbtI inh, Mtb MenB inh)
CCOc1ccc(N2C(=O)c3ccccc3C2=O)cc1	none
CCOC(=O)c1c(NC(=O)COc2ccc(OC)cc2)sc(C(=O)N(CC)CC)c1C	none (no result: MbtI inh, Mtb MenB inh)
CNC(=O)NC(=O)CSc1nnc(Cc2ccccc2)n1-c1ccc(Cl)cc1	none
CCOc1ccc(NC(=O)c2c(NC(=O)c3ccncc3)sc3c2CCC(C(C)(C)C)C3)cc1 (configuration not stated)	Polio RdRp inh 83 (no result: MbtI inh, Mtb MenB inh)
COc1ccccc1NS(=O)(=O)c1cccc(C(=O)Nn2cnnc2)c1	Polio RdRp inh 72
O=C(CCC(=O)c1cccs1)OCc1ccccc1	none (no result: Mtb MenB inh)
CCCCNc1nc2ccccc2n1CC(N)=O	none
CCn1c(C)c(C2N3CC4(C)CN2CC(C)(C3)C4=O)c2ccccc21 (configuration not stated)	none (no result: MbtI inh, Mtb MenB inh)
[N-]=C=C1C(=O)N(CCc2ccccc2)C(=O)[C@H]([n+]2ccccc2)[C@H]1c1ccc(Cl)cc1	Polio RdRp inh 69 (no result: MbtI inh)
Clc1ncnc2sc3c(c12)CCC3	MbtI inh 89
CCOc1cccc(C(=O)N(Cc2ccc(F)cc2)Cc2ccco2)c1	none (no result: MbtI inh, Mtb MenB inh)
CCOC(=O)C1=C(C)NNC(=Nc2cccc(C)c2C)S1	MbtI inh 86, Polio RdRp inh 80
CCCCNC(=O)CSc1nc(-c2ccc(OC)cc2)cc(C(F)(F)F)n1	none (no result: MbtI inh, Mtb MenB inh)
CCOC(=O)CC(NC(=O)N1CCC(CN2CCC(C)CC2)CC1)c1ccccc1 (configuration not stated)	Polio RdRp inh 49 (no result: MbtI inh, Mtb MenB inh)
COC(=O)C1=C(C)NC(=O)C1(NS(=O)(=O)c1ccc(C)cc1)C(F)(F)F (configuration not stated)	none
CC(C)OC(=O)CSc1nnc(-c2ccc(N(C)C)cc2)o1	none
CN(C)C(=S)NC(=O)c1ccccc1	none
Cc1ccc(-c2cc3ccccn3c2)cc1	none
N#C/C(=C\c1cccnc1)C(N)=S	none
